Results reported in paper PMC4336329 (PLoS ONE, 2015).
About 14,000 (4.5%) of roughly 310,000 compounds showed an effect of 50% or more. Effects have a minus sign here. What follows is part of a selection rich in strong results, with near analogues and random picks from the rest.

The compounds below were run against human ether-à-go-go-related gene (hERG) potassium channel (human, UniProt Q12809) (assay: primary screen, population patch clamp on CHO cells stably expressing hERG; higher = less effect of the substance).
Sequence of human ether-à-go-go-related gene (hERG) potassium channel (Q12809 whole entry, looked up): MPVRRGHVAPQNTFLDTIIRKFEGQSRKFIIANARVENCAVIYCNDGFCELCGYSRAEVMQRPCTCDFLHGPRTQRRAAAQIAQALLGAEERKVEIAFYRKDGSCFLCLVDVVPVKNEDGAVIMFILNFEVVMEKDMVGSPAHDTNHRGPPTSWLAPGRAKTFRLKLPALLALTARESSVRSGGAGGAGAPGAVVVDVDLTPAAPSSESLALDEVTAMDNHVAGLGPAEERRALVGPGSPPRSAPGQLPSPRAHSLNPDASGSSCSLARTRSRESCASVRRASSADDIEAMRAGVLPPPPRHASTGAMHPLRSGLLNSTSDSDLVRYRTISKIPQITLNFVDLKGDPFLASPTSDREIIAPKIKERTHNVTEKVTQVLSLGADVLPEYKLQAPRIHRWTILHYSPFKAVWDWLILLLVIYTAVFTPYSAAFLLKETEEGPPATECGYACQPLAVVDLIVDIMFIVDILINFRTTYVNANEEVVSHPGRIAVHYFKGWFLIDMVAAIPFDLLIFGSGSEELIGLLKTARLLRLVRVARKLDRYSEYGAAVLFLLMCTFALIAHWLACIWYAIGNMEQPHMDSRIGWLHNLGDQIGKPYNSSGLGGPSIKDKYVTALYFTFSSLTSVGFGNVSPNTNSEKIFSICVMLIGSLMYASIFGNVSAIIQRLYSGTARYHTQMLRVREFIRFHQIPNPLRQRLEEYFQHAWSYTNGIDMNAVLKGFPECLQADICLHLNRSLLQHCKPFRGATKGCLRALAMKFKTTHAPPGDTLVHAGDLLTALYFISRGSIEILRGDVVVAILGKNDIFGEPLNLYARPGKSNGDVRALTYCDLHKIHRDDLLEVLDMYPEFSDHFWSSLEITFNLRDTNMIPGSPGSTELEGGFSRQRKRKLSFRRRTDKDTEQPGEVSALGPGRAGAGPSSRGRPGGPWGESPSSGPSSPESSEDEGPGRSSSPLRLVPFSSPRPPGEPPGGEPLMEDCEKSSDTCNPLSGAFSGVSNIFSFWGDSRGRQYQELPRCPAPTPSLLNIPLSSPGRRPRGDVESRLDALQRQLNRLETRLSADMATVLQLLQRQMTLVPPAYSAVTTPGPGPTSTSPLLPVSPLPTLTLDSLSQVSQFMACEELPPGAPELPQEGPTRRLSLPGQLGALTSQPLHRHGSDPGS
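Also: peak tail current of the secondary pulse compared with the same well before compound.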

| SMILES | hERG current change (%, negative = inhibition) at 10uM |
| --- | --- |
| CNC(=S)N1CCN(c2ccc(Cl)c(Cl)c2)CC1 | -6.17% |
| Cc1cc(F)ccc1S(=O)(=O)NCC(c1ccc2c(c1)OCO2)N1CCOCC1 (stereo not drawn) | -16.8% |
| COc1cc(C2C(C(=O)c3ccco3)=C(O)C(=O)N2CC2CCCO2)ccc1O (stereo not drawn) | 2.25% |
| O=C1OCCN1C(=O)[C@H]1[C@H](c2ccc([N+](=O)[O-])cc2)C(c2cccc(Cl)c2)=NN1c1ccccc1 | 5.99% |
| CSc1ccccc1OCc1cc(C(=O)N2CCN(C)C(c3ccccc3)C2)no1 (stereo not drawn) | -5.98% |
| CC1CCCC(C)N1C(=O)COC(=O)C12CC3CC(CC(Cl)(C3)C1)C2 (stereo not drawn) | -18.2% |
| Cc1ccc(Cn2c(Sc3nccc(C)n3)nc3c2c(=O)[nH]c(=O)n3C)cc1 | -8.13% |
| N#Cc1ccccc1NC(=O)CN1CCOCC1 | 13.4% |
| O=C1CCN(Cc2ccccc2)CCN1[C@H](COc1ccccc1)Cc1ccccc1 | -56.4% |
| CCOc1ccc(OCc2cccc(C(=O)Nc3ccc(CN4CCCCC4)cc3)c2)cc1 | -63.2% |
| CCN(CC)CC#CCC(OC)(c1ccccc1)c1ccccc1.Cl | -32.5% |
| CCOC(=O)C1(CC2CCCCO2)CCN(Cc2nc3ccccc3nc2C)CC1 (stereo not drawn) | -21.2% |
| O=C(C1CC1)N1N=C(c2ccc(Cl)cc2)CC1(O)C(F)(F)F (stereo not drawn) | -0.113% |
| CCN1CCN(C(=O)c2cc3cc([N+](=O)[O-])ccc3oc2=O)CC1 | -14.4% |
| Cc1ccc(C(=O)CSc2ccccc2C(=O)O)cc1 | 16.9% |
| CCOC(=O)N1CCN(C(=O)c2ccc(OC)c(OC)c2)CC1 | 18.5% |
| Cc1nnc(NC(=O)c2ccc(S(=O)(=O)N3CC(C)OC(C)C3)cc2)o1 (stereo not drawn) | 12.6% |
| O=C(c1ccc(OC2CCN(CCCc3ccccc3)CC2)cc1)N1CCCC1 | -69.8% |
| O=C(CN1CCN(S(=O)(=O)c2ccc(F)c(Cl)c2)CC1)N1CCNC1=O | -1.79% |
| Cc1ccc(CNS(=O)(=O)c2cc3c(cc2C)NC(=O)CO3)cc1 | -39.8% |
| COc1ccc(NC(=O)C2CCCCN2N)cc1OCC(C)C.O=C(O)C(=O)O (stereo not drawn) | -5.25% |
| CCCCN(CCCC)CCNC(=O)CN1C(=O)CSc2ccc(S(=O)(=O)N3CCCCC3)cc21 | -74.7% |
| Cc1cccc(NC(=O)CN2CCN(C(=O)COc3cccc(Br)c3)CC2)c1C | -70.4% |

| SMILES | hERG current change (%, negative = inhibition) at 10uM |
| --- | --- |
| Cc1cc(=O)n2nc(N3CCC(C(=O)NCc4cccc(Cl)c4)CC3)sc2n1 | -43.7% |
| CCCCOc1ccc(C2C(C(=O)c3cccs3)=C(O)C(=O)N2CCN2CCOCC2)cc1 (stereo not drawn) | 21.8% |
| CCC(C)c1ccc(NC(=O)CC(C)=O)cc1 (stereo not drawn) | 4.93% |
| Cc1ccc(CNC(=O)CSc2nc3c(sc4ccccc43)c(=O)n2CCCN2CCCC2)cc1 | -82.8% |
| O=C(c1ccc(C(F)(F)F)cc1)C1CCCN(C(=O)CCc2ccncc2)C1 (stereo not drawn) | -59.4% |
| COC(/C=C/Nc1ccc(Br)cc1)=C(C#N)C#N | -39.3% |
| CCCCCOC(=O)Cn1c(=O)oc2ccccc21 | 0.0173% |
| O=C(NCC1CC1)[C@@H]1C[C@H]1[C@@H](NP(=O)(c1ccccc1)c1ccccc1)c1ccccc1 | -13.9% |
| C=C(C)CCC1(C)NC(=O)N(c2ccccc2)N1 (stereo not drawn) | -4.03% |
| Cc1ccccc1-c1nc(S(=O)(=O)c2ccc(Cl)cc2)c(NCCN2CCOCC2)o1 | -20.2% |
| COc1ccc(-n2nc(C(=O)N3CCC(N4CCCCC4)CC3)c3c4ccccc4n(C)c3c2=O)cc1 | 7.1% |
| Cc1ccccc1NC(=S)/C(=C(\[O-])c1ccc(C)c([N+](=O)[O-])c1)[n+]1ccccc1 | -1.7% |
| Cl.O=C(NCCCN1CCOCC1)c1ccc(Cl)c(S(=O)(=O)N2CCCCCC2)c1 | -50.6% |
| O=C(CCc1ccccc1)N1CCCN(C(=O)CCc2ccccc2)CC1 | -51.5% |
| Cc1ccc(OC(=O)c2cccc(S(=O)(=O)N3CCN(C)CC3)c2)c(Br)c1 | -19.5% |
| O=C(O)c1cc(-c2cccs2)nc2ccc(F)cc12 | 13.2% |
| CC(C)=CCN1CCN(Cc2cccn2-c2nccs2)CC1CCO (stereo not drawn) | -34.1% |
| COCCn1nnnc1C(c1ccc(OC)c(OC)c1)N1CCN(c2nc3ccccc3s2)CC1 (stereo not drawn) | -56.3% |
| COc1cc2oc(=O)cc(C)c2c(OC)c1OC | 17.9% |
| O=c1cc(CO)occ1OCc1c(F)cccc1Cl | 9.21% |
| CCCCc1nc(N2CCNCC2)c(C#N)c2c1CSC(C)(C)C2 | -64.7% |
| CC(=O)NS(=O)(=O)c1ccc(NC(=O)/C=C/c2cn(-c3ccccc3)nc2-c2ccccc2)cc1 | 34% |
| O=C(OCn1nnc2ccccc2c1=O)c1cc(-c2ccccc2Cl)nc2ccccc12 | 12.8% |

| SMILES | hERG current change (%, negative = inhibition) at 10uM |
| --- | --- |
| Cc1csc(NC(=O)c2sc3nc(-c4cccs4)ccc3c2N)n1 | 5.65% |
| COc1ccccc1N(CC(=O)NC1CCCC1)C(=O)CCC(=O)Nc1ccccn1 | 6.68% |
| CCN(CC)S(=O)(=O)c1ccc(OC)c(NC(=O)c2ccc(OC)c([N+](=O)[O-])c2)c1 | -24.4% |
| CCC(C)NC(=O)N[C@@H](Cc1ccccc1)C(=O)O (stereo partly drawn) | -1.98% |
| CC(=O)/C(=N\Nc1ccc(C)cc1)Sc1nncn1C | -12.8% |
| CCOC(=O)c1ccc(NC(=O)N2CCN(c3cccc(OC)c3)CC2)cc1 | -16.5% |
| CCOc1cc(S(=O)(=O)NCC2OCCc3ccccc32)c(OCC)cc1-n1cnnn1 (stereo not drawn) | -21.5% |
| Cc1csc(NC(=O)c2ccccc2[N+](=O)[O-])n1 | 2.69% |
| O=C(O)CNC(=O)c1nc(-c2ccccc2)n(-c2ccccc2)n1 | 22.9% |
| Cn1c(Cn2c(=O)sc3ccccc32)nnc1SCC(=O)NCc1ccccc1 | -0.25% |
| CCOc1ccc(OCc2ccc(C(=O)N(CC)CC)cc2)cc1 | 2.22% |
| O=C(Nc1ccc(F)cc1)C1CCN(C(=O)c2ccc(F)cc2)CC1 | -37.4% |
| COc1ccc(Nc2nc(NCC3CCCO3)c3ccccc3n2)c(OC)c1.Cl (stereo not drawn) | -71.7% |
| O=C(NNC(=O)c1ccccc1-n1cccc1)c1ccccc1 | -18.3% |
| O=[N+]([O-])c1ccccc1OCCCCN1CCCCC1 | -32.2% |
| O=C(Cc1ccc([N+](=O)[O-])cc1)N1CCCCCC1 | -21.9% |
| CC1CC(C)CN(CC(=O)c2cccs2)C1 (stereo not drawn) | -9.99% |
| COCC1CCCCN1C(=O)c1ccc(OC2CCN(Cc3ccccn3)CC2)cc1 (stereo not drawn) | 1.34% |
| CC(C)Cc1ccc(CN2CCCC(NC(=O)c3cnc4ccccn4c3=O)C2)cc1 (stereo not drawn) | -71.8% |
| COc1cccc2c1OCC(CN1CCN(C3CCCCC3)C(CCO)C1)=C2 (stereo not drawn) | -17% |
| CC(c1ccccc1)n1c(-c2ccc(Cl)cc2)n[nH]c1=S (stereo not drawn) | 13.9% |
| CC(C(=O)Nc1cccnc1)n1cc([N+](=O)[O-])cn1 (stereo not drawn) | 17.7% |
| O=C1/C(=C/c2ccccc2Cl)SC(=S)N1CCCC(=O)N(CCO)c1ccccc1 | -12.8% |

| SMILES | hERG current change (%, negative = inhibition) at 10uM |
| --- | --- |
| O=c1[nH]c(CN2CCN(Cc3ccc4c(c3)OCO4)CC2)nc2ccccc12 | -58.9% |
| Cc1ccc2nc(-c3cccnc3)cc(C(=O)N3CCN(c4ccc([N+](=O)[O-])cc4)CC3)c2c1 | -68.2% |
| Cn1c(-c2ccc(F)cc2)cnc1NCc1cccc(F)c1 | -46% |
| O=C(CN1CCN(Cc2ccccc2Cl)CC1)N=Nc1c(O)[nH]c2ccccc12 | -61.3% |
| Cl.Clc1ccc(Cn2c(CN3CCCC3)nc3ccccc32)cc1 | -74.4% |
| c1ccc(-c2[nH]ncc2CN2CCc3ccccc3C2)cc1 | -2.39% |
| O=C(CCNS(=O)(=O)c1ccccc1)NNC(=O)COc1ccc(Cl)cc1 | 2.29% |
| CCCC(=O)N(CCN1CCOCC1)c1nc2c(OC)ccc(OC)c2s1.Cl | -15.5% |
| Cc1ccc(CN2CCN(Cc3ccccc3F)CC2)cc1.O=C(O)C(=O)O | -12.2% |
| Cc1cc(C)n2c(Br)c(CN3CC4CC(C3)c3cccc(=O)n3C4)nc2n1 (stereo not drawn) | 0.651% |
| Cc1ccc(Nc2nc(N)nc(CCl)n2)c(C)c1 | 16.1% |
| Cc1ccc(C)c(NC(=S)N2CCC(NC(=O)C3CCCCC3)CC2)c1 | 4.41% |
| Cc1cc(C)nc(N2Cc3ccccc3C2=N)n1 | -56% |
| CCOc1cc(-c2ccc(N)c(OCC)c2)ccc1N | -10.2% |
| O=C(c1ccc(S(=O)(=O)NCc2ccco2)cc1)N1CCN(Cc2ccc3c(c2)OCO3)CC1 | -32.5% |
| Cn1ncc([N+](=O)[O-])c1C(=O)N/N=C/c1ccc(F)cc1 | -9.05% |
| C#CCOCCOCCOCCNc1nc(N2CCOCC2)nc(N2CCN(C(=O)[C@H]([C@@H](C)CC)n3cc(CCC[NH+]=C(N)N)nn3)CC2)n1.[Cl-] | -0.117% |
| COCC1CCCCN1C(=O)c1cccc(OC2CCN(S(C)(=O)=O)CC2)c1 (stereo not drawn) | 14.7% |
| CN(Cc1nc2ccccc2c(=O)[nH]1)C(=O)c1ccc(S(=O)(=O)N(C)C)cc1 | 4.04% |
| Cc1ccc2cc(CN(CCCN(C)C)C(=S)NCc3ccccc3)c(=O)[nH]c2c1C | -50.3% |
| CCN(C(=S)Nc1ccc(C(C)=O)cc1)C1CCCCC1 | 3.5% |
